# In article PMC7862700, “An all-to-all approach to the identification of sequence-specific readers for epigenetic DNA modifications on cytosine”:
# Columns and labels:
# Experiment in all cases: DAPPL (digital affinity profiling via proximity ligation, sequencing); 10 mM Tris-HCl pH 7.5, 50 mM NaCl, 1 mM DTT, 4% glycerol, room temperature, 30 min; GST-TFs on glutathione beads, 16-mer random dsDNA library, 0.1% formaldehyde crosslink after washing; high values mean tight binding
# Settings in all cases: protein: recombinant; tags: N-terminal GST; dsDNA, one strand shown
# ELF4 = ELF4 (Homo sapiens, UniProt Q99607 1-663)
# Chain of ELF4 (Q99607 whole entry, the tested form may be a part): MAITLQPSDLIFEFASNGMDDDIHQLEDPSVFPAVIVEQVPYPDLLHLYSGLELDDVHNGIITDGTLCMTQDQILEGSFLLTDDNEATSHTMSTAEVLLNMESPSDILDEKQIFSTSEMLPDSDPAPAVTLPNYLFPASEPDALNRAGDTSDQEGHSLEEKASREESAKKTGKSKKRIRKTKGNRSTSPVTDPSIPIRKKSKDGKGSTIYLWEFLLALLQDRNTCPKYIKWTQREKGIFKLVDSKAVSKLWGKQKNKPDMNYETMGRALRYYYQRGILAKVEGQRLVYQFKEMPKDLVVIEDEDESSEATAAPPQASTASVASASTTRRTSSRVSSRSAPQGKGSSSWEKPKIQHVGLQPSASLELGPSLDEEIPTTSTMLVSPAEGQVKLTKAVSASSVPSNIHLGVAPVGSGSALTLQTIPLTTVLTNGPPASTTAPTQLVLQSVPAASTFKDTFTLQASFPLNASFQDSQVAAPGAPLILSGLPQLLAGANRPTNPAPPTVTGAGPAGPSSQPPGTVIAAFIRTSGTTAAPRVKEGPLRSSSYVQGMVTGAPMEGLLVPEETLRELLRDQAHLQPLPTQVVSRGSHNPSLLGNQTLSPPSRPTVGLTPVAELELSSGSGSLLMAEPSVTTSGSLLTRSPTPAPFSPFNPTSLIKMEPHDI
# How it was run: (§1)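 In yeast, human transcription factors were expressed with a GST fusion, then pulled down on glutathione beads and given DNA barcodes. Pooled with a tag-only sample, they were exposed to 200 nmole of a 16-mer random double-stranded DNA library (Tris/NaCl/DTT/glycerol buffer, room temperature, 30 min), washed, crosslinked with 0.1% formaldehyde, proximity-ligated using BsaI/T4 ligase for 1 h at 37 °C, PCR-amplified and read on an Illumina NextSeq500. Each hexamer's frequency of reads for a factor, divided by the matching frequency for the tag-only sample, gives the binding signal.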
# ELK4 = biological target: T1, ELK4 (Homo sapiens, UniProt P28324-2 1-405)
# T1 sequence: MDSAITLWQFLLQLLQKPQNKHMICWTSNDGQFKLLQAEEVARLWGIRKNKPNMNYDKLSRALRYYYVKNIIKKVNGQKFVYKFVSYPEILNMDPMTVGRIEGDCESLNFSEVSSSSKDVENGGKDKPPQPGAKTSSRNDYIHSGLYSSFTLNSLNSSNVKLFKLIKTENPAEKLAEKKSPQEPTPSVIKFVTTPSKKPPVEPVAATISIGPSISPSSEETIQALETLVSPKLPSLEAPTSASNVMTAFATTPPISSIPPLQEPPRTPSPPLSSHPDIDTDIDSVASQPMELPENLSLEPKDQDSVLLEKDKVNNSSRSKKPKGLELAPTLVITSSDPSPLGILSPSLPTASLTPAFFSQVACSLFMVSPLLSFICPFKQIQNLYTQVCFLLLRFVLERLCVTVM
# How it was run: as §1
# ETV2 = biological target: T2, ETV2 (Homo sapiens, UniProt O00321 1-342)
# T2 sequence: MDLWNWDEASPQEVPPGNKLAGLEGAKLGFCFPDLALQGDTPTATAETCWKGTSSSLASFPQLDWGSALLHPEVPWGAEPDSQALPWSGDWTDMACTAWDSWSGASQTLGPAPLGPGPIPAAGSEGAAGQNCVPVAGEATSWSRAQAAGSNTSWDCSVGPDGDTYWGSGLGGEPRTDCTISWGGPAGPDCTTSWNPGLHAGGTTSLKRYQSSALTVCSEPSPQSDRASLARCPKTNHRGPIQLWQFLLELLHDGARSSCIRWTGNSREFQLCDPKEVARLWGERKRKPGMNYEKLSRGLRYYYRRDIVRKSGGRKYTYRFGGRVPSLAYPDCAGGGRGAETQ
# How it was run: as §1
# CRX = CRX (Homo sapiens, UniProt O43186 1-299)
# Chain of CRX (O43186 whole entry): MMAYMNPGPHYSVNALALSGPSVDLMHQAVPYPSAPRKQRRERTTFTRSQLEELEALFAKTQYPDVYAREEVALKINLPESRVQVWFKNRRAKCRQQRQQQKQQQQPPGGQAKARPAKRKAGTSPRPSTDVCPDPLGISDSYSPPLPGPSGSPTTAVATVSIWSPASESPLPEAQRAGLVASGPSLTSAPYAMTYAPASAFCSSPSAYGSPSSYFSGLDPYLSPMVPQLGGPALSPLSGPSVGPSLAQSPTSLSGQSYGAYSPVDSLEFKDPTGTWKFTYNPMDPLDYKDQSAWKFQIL
# How it was run: as §1
# ETV1 = ETV1 (Homo sapiens, UniProt P50549 1-477)
# Chain of ETV1 (P50549 whole entry): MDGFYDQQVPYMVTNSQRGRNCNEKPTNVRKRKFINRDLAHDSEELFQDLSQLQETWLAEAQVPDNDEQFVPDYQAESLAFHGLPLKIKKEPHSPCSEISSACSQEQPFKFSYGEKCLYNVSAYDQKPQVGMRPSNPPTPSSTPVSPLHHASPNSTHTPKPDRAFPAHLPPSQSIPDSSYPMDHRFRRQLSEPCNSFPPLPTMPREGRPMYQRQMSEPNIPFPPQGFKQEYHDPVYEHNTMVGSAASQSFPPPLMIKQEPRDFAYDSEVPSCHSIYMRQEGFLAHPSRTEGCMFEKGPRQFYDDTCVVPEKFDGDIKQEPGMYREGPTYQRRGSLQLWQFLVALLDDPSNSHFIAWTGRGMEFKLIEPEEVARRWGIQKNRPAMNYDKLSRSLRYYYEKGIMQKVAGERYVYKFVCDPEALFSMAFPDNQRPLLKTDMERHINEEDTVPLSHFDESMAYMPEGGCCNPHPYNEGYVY
# How it was run: as §1
# ETV3L = biological target: T3, ETV3L (Homo sapiens, UniProt Q6ZN32 1-361)
# T3 sequence: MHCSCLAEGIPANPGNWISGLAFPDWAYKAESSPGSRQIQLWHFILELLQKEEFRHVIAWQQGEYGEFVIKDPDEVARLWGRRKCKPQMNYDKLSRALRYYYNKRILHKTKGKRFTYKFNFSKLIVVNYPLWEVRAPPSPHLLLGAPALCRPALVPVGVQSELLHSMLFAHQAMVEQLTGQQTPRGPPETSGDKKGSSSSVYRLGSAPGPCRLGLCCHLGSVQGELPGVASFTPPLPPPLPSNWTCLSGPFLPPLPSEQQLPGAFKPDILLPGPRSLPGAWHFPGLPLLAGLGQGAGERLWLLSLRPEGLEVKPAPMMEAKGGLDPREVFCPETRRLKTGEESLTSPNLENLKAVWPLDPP
# How it was run: as §1
# ETS2 = biological target: T4, ETS2 (Homo sapiens, UniProt P15036 1-469)
# T4 sequence: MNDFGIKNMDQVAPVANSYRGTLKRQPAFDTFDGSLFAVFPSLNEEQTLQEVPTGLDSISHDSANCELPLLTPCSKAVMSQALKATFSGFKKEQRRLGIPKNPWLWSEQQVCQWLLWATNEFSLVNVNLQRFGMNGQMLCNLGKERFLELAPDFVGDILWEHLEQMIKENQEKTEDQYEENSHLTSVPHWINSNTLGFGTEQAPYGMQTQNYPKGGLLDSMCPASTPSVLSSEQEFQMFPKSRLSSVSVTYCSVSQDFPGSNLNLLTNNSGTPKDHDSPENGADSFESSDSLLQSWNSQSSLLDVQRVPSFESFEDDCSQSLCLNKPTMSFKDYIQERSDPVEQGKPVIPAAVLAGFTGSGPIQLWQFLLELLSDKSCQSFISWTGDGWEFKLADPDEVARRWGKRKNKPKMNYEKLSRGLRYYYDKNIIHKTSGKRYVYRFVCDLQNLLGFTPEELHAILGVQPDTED
# How it was run: as §1
# ETV7 = biological target: T5, ETV7 (Homo sapiens, UniProt Q9Y603 1-341)
# T5 sequence: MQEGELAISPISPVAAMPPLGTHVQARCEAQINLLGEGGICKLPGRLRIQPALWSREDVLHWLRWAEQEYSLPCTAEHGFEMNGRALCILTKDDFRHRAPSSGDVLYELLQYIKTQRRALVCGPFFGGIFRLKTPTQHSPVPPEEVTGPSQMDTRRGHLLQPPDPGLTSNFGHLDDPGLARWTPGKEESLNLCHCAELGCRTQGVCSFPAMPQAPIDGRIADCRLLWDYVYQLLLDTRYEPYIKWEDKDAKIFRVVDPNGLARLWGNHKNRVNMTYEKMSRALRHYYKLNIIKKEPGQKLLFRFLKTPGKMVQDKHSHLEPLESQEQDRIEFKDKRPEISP
# How it was run: as §1
# ELF5 = biological target: T6, ELF5 (Homo sapiens, UniProt Q9UKW6-2 1-255)
# T6 sequence: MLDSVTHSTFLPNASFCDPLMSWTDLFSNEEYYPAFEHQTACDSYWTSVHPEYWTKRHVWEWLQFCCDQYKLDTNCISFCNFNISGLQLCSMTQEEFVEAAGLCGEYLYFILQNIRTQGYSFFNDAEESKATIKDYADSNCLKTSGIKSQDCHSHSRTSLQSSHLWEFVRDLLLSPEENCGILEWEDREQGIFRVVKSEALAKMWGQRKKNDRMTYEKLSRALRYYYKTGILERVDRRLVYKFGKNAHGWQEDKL
# How it was run: as §1
# ETV3 = biological target: T7, ETV3 (Homo sapiens, UniProt P41162-2 1-143)
# T7 sequence: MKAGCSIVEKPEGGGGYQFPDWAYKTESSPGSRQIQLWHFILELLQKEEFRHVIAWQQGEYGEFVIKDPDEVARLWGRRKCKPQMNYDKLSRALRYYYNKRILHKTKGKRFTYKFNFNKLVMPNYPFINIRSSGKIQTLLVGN
# How it was run: as §1
sequence,measurement,setting,value
TGATAA,binding signal,ELF4,"1.07 fold enrichment (6-mer frequency, TF over GST control)"
same,binding signal,ELK4,"1.06 fold enrichment (6-mer frequency, TF over GST control)"
same,binding signal,ETV2,"1.02 fold enrichment (6-mer frequency, TF over GST control)"
same,binding signal,CRX,"1.52 fold enrichment (6-mer frequency, TF over GST control)"
same,binding signal,ETV1,"1.07 fold enrichment (6-mer frequency, TF over GST control)"
same,binding signal,ETV3L,"1.06 fold enrichment (6-mer frequency, TF over GST control)"
same,binding signal,ETS2,"1.01 fold enrichment (6-mer frequency, TF over GST control)"
same,binding signal,ETV7,"1.08 fold enrichment (6-mer frequency, TF over GST control)"
same,binding signal,ELF5,"1.02 fold enrichment (6-mer frequency, TF over GST control)"
same,binding signal,ETV3,"1.05 fold enrichment (6-mer frequency, TF over GST control)"
